A number with no mark means an inactive call. Results filed as inconclusive are left out. A call without a number means that no potency is given here. Activity calls are given as the source filed them. Calls follow the shape of the dose curve; as a rule, active = well fitted curve in the direction sought with a large enough effect; inconclusive = small, poorly fitted or top-dose-only effect, or another doubt; inactive = no such curve, though single readings can be large; an effect the other way counts as inactive or inconclusive.
Columns and labels:
[1] = molecular target: Glutathione peroxidase 1 (Homo sapiens) (UniProt P07203); assay: Primary qHTS Assay for Inhibitors of Recombinant Selenoprotein Glutathione Peroxidase 1 (GPX1) (AID 1845191); also: nearly all actives have a fitted effect of over 65% in size
Procedure, shortened: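 GR-coupled readout: NADPH consumption tracked by fluorescence, ex 340/em 450 nm, at t=0 and after 15 min at RT. Final mix 10 nM GPX1, 1 mM GSH, 0.5 mM CHP, 0.5 mM NADPH, 100 nM GR, 0.01% BSA, following 30 min enzyme–compound preincubation.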

[2] = molecular target: Phospholipid hydroperoxide glutathione peroxidase GPX4 (Homo sapiens) (UniProt P36969); assay: Primary qHTS Assay for Inhibitors of Recombinant Selenoprotein Glutathione Peroxidase 4 (GPX4) (AID 1845192); also: nearly all actives have a fitted effect of over 65% in size; as to activity change, negative = inhibition: series mostly up to about 50 µM
Procedure, shortened: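 Steps: GPX4 plus compound, 30 min RT; add GR/GSH/NADPH master mix; start with cumene hydroperoxide; read 340/450 nm fluorescence at 0 and 15 min. Finals were 200 nM GPX4, 1 mM GSH, 0.5 mM CHP, 0.5 mM NADPH, 100 nM GR.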

[3] = molecular target: Luciferin 4-monooxygenase (Photinus pyralis) (UniProt P08659); assay: Primary firefly luciferase (FLuc) qHTS assay for identification of artifact compounds. (AID 1845220); also: nearly all actives have a fitted effect of over 60% in size; as to activity change, negative = inhibition: series mostly up to about 54 µM
Procedure, shortened: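 Titrated compounds were incubated 15 min at RT, protected from light, with luciferin and ATP at 10 uM; reaction started with 10 nM FLuc, luminescence imaged at 5 min, and concentration-response fitted by Hill equation.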

[4] = Primary fluorescence-based thiol-reactive (MSTI) qHTS assay for identification of artifact compounds. (AID 1845221); also: nearly all actives have a fitted effect of over 65% in size; also: potency is read from the fitted curve at half-maximal effect;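 as to activity change, negative = thiol reactive: series mostly up to about 54 µM; thiol-reactive compounds lower the probe fluorescence signal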
Procedure, shortened: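 In PBS pH 7.4 with 2% DMSO, each compound met 4 uM MSTI for one hour at ambient temperature, shielded from light, before fluorescence detection.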

[5] = test system: Nanoluciferase (engineered Oplophorus gracilirostris luciferase); assay: Primary Nanoluciferase (NLuc) qHTS assay for identification of artifact compounds. (AID 1845222);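 also: NLuc secreted into diluted conditioned medium of S16 cells; series mostly up to about 54 µM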
Procedure, shortened: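 qHTS format, against NLuc in S16 cell-conditioned medium. Nano-Glo substrate 1:100 was added after 15 min at room temperature. Luminescence was taken after a further 5 min.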

[6] = Primary redox qHTS assay for identification of artifact compounds. (AID 1845223)
Procedure, shortened: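 Redox-cycling detection via DTT (250 uM final) oxidation coupled to Amplex Red (25 uM)/HRP (250 mU/mL) in HBSS. 15 min preincubation plus 30 min after DTT, room temperature. Ex/Em 525/598 nm; 4-parameter Hill fit against DMSO and 10 uM DA3003.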

Phospholipid hydroperoxide glutathione peroxidase GPX4 (Homo sapiens), sequence (P36969 whole entry, looked up): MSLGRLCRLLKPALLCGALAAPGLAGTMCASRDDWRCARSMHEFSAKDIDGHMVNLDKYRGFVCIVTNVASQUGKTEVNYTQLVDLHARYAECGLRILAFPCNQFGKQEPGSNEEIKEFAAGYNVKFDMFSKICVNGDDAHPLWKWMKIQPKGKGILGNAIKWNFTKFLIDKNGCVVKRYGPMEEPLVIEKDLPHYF
Glutathione peroxidase 1 (Homo sapiens), sequence (P07203 whole entry, looked up): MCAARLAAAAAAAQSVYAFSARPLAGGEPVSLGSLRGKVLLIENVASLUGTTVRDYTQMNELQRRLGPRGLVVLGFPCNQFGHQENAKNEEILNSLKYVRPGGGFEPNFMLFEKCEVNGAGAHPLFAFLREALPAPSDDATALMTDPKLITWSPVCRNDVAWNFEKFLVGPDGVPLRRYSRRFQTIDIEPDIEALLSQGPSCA

With `C=C1C2CCC3CC2(CC(O)C2(O)C1CC(OC1OC(CO)C(O)C(O)C1O)C2(C)C)CC3(C)O` (centres undefined) as the compound, how does the Potency [1] read?
Its Potency is “inactive”.

And the Potency [2]?
Its Potency is “inactive”.

What about the Potency [3] of the same compound?
Its Potency is “inactive”.

What about the Potency [4] of the same compound?
Its Potency is 5.19 µM (active).

What about the Potency [5] of the same compound?
Its Potency is “inactive”.

And the Potency [6]?
The Potency was “inactive”.

Which Potency [1] does the source give for `CC1(C)Oc2ncnc(N)c2N=C1c1ccc(C2CCC(CC(=O)O)CC2)cc1` (centres undefined) here?
Its Potency is “inactive”.

And the Potency [2]?
The Potency was “inactive”.

What about the Potency [3] of the same compound?
The Potency was “inactive”.

And the Potency [4]?
Its Potency is “inactive”.

What about the Potency [5] of the same compound?
The Potency was “inactive”.

What about the Potency [6] of the same compound?
The Potency was “inactive”.

Which results are given for `CCOC(=O)C1=C(N)Oc2ccc(Cl)cc2C1C(C#N)C(=O)OCC` (centres undefined)?
Potency [1]: inactive; Potency [2]: inactive; Potency [3]: inactive; Potency [4]: inactive; Potency [5]: inactive; Potency [6]: inactive

With `CC(=O)OCC1=CCC2C(C)(C)CCCC2(C)C12CCC(C)(CC(=O)O)O2` (centres undefined) as the compound, how does the Potency [1] read?
The Potency was “inactive”.

What about the Potency [2] of the same compound?
Its Potency is “inactive”.

What about the Potency [3] of the same compound?
Its Potency is “inactive”.

And the Potency [4]?
The Potency was “inactive”.

And the Potency [5]?
Its Potency is “inactive”.

And the Potency [6]?
Its Potency is “inactive”.

With `O=C(Nc1ccn(Cc2c(F)cccc2C(F)(F)F)n1)c1c(F)cccc1F` as the compound, how does the Potency [1] read?
The Potency was “inactive”.

What about the Potency [2] of the same compound?
The Potency was “inactive”.

What about the outcome [3] of the same compound?
The outcome was “inactive [at 11.6 µM]”.

What about the activity change, negative = thiol reactive [4] of the same compound?
Its activity change, negative = thiol reactive is 27.2% [at 11.5 µM].

And the activity, negative = inhibition [5]?
The activity, negative = inhibition was 3.13% [at 11.6 µM].

And the redox activity (% of DA3003) [6]?
The redox activity (% of DA3003) was -0.702% [at 11.5 µM].

What does the source list for `COC(=O)C(CC1(O)c2ccccc2N2C(=O)C(C)(C)N(O)C21)n1cnc2ccccc2c1=O` (centres undefined)?
Potency [1]: inactive; Potency [2]: inactive; Potency [3]: inactive; Potency [4]: inactive; Potency [5]: inactive; Potency [6]: inactive

With `C/C=C(\C)C(=O)O[C@H]1C=CC(=O)O[C@H]1/C=C/[C@H](O)[C@@H](C)O` as the compound, how does the Potency [1] read?
The Potency was “inactive”.

And the Potency [2]?
The Potency was “inactive”.

What about the Potency [3] of the same compound?
Its Potency is “inactive”.

And the Potency [4]?
The Potency was “inactive”.

What about the Potency [5] of the same compound?
Its Potency is “inactive”.

What about the Potency [6] of the same compound?
The Potency was “inactive”.

Which Potency [1] does the source give for `COc1ccc(CC(=O)NCc2ccccc2-c2ccccc2C(=O)NCCc2cccnc2)cc1` here?
Its Potency is “inactive”.

And the Potency [2]?
Its Potency is “inactive”.

And the Potency [3]?
The Potency was “inactive”.

And the Potency [4]?
Its Potency is “inactive”.

What about the Potency [5] of the same compound?
The Potency was “inactive”.

And the Potency [6]?
The Potency was “inactive”.

With `COc1cc2c(cc1O)C(c1ccc(O)cc1)C(C)C(C)C2` (centres undefined) as the compound, how does the Potency [1] read?
The Potency was “inactive”.

And the Potency [2]?
The Potency was “inactive”.

What about the Potency [3] of the same compound?
The Potency was “inactive”.

What about the Potency [4] of the same compound?
The Potency was “inactive”.

What about the Potency [5] of the same compound?
Its Potency is “inactive”.

And the Potency [6]?
Its Potency is “inactive”.

Which Potency [1] does the source give for `C[C@@]1(C(=O)O)CCC[C@@]2(C)C3=CC[C@H]4C[C@@]3(CC[C@H]12)CC4(O)CO` (some centres undefined) here?
The Potency was “inactive”.

And the Potency [2]?
Its Potency is “inactive”.

And the Potency [3]?
The Potency was “inactive”.

And the Potency [4]?
The Potency was “inactive”.

What about the Potency [5] of the same compound?
The Potency was “inactive”.

What about the Potency [6] of the same compound?
The Potency was “inactive”.

Which Potency [1] does the source give for `CC(O)C/C=C/C=C/C(=O)OC1C=C2COC(=O)C2(O)C2(C)CCCC(C)(C)C12` (centres undefined) here?
The Potency was “inactive”.

What about the Potency [2] of the same compound?
Its Potency is “inactive”.

What about the Potency [3] of the same compound?
Its Potency is “inactive”.

And the Potency [4]?
The Potency was “inactive”.

And the Potency [5]?
Its Potency is “inactive”.

And the Potency [6]?
The Potency was “inactive”.

What does the source list for `FC(F)(F)c1nnc2c(Sc3ccccc3)nc3ccc(Cl)cc3n12`?
Potency [1]: inactive; Potency [2]: inactive; Potency [3]: inactive; Potency [4]: inactive; Potency [5]: inactive; Potency [6]: inactive

With `CC1=C(CCC(C)O[C@@H]2O[C@H](CO)[C@@H](O)[C@H](O)[C@H]2O)C(C)(C)CC(O)C1` (some centres undefined) as the compound, how does the Potency [1] read?
Its Potency is “inactive”.

And the Potency [2]?
Its Potency is “inactive”.

And the Potency [3]?
Its Potency is “inactive”.

And the Potency [4]?
Its Potency is 5.85 µM (active).

And the Potency [5]?
The Potency was “inactive”.

And the Potency [6]?
Its Potency is “inactive”.

Which results are given for `C=CC1(C)CC2CCC3C(C)(C(=O)O)CCCC3(C)C2=CC1=O` (centres undefined)?
Potency [1]: inactive; Potency [2]: inactive; Potency [3]: inactive; Potency [4]: inactive; Potency [5]: inactive; Potency [6]: inactive

Which results are given for `CC(C)(O)C(O)C(=O)OCc1ccc(O[C@@H]2O[C@H](CO)[C@@H](O)[C@H](O)[C@H]2O)cc1` (some centres undefined)?
Potency [1]: inactive; Potency [2]: inactive; Potency [3]: inactive; Potency [4]: inactive; Potency [5]: inactive; Potency [6]: inactive

With `O=C(/C=C/c1ccc(O)c(O)c1)OC[C@H]1O[C@@H](OC2CCCCC2O)[C@H](O)[C@@H](O)[C@@H]1O` (some centres undefined) as the compound, how does the Potency [1] read?
The Potency was “inactive”.

And the Potency [2]?
The Potency was “inactive”.

What about the Potency [3] of the same compound?
The Potency was “inactive”.

What about the Potency [4] of the same compound?
The Potency was 1.16 µM (active).

What about the Potency [5] of the same compound?
Its Potency is “inactive”.

What about the Potency [6] of the same compound?
Its Potency is “inactive”.

With `C[C@H]1CC[C@@]2(OC1)O[C@H]1CC3C4CC[C@H]5C[C@@H](O)CC[C@]5(C)C4CC(=O)[C@]3(C)[C@H]1[C@@H]2C` (some centres undefined) as the compound, how does the Potency [1] read?
The Potency was “inactive”.

And the Potency [2]?
Its Potency is “inactive”.

What about the Potency [3] of the same compound?
The Potency was “inactive”.

And the Potency [4]?
Its Potency is “inactive”.

What about the Potency [5] of the same compound?
Its Potency is “inactive”.

What about the Potency [6] of the same compound?
Its Potency is “inactive”.

For `CC(/C=C/C=C(\C)C(=O)O[C@@H]1O[C@H](CO[C@@H]2O[C@H](CO)[C@@H](O)[C@H](O)[C@H]2O)[C@@H](O)[C@H](O)[C@H]1O)=C\C=C\C=C(C)\C=C\C=C(/C)C(=O)O[C@@H]1C[C@](O)(C(=O)O)C[C@@H](O)[C@H]1OC(=O)/C=C/c1ccc(O)c(O)c1`, which Potency [1] is on record?
The Potency was “inactive”.

What about the Potency [2] of the same compound?
Its Potency is “inactive”.

And the activity change, negative = inhibition [3]?
Its activity change, negative = inhibition is -0.112% [at 11.6 µM].

And the Potency [4]?
The Potency was 0.45 µM (active).

What about the activity, negative = inhibition [5] of the same compound?
The activity, negative = inhibition was -29.7% [at 11.6 µM].

What about the redox activity (% of DA3003) [6] of the same compound?
The redox activity (% of DA3003) was -7.98% [at 11.5 µM].

With `CCCO[C@@H]1O[C@H](CO)[C@@H](O)[C@H](O)[C@H]1O[C@@H]1OC[C@@H](O)[C@H](O)[C@H]1O` as the compound, how does the Potency [1] read?
The Potency was “inactive”.

What about the Potency [2] of the same compound?
The Potency was “inactive”.

What about the Potency [3] of the same compound?
The Potency was “inactive”.

And the Potency [4]?
The Potency was “inactive”.

And the Potency [5]?
Its Potency is “inactive”.

And the Potency [6]?
The Potency was “inactive”.

Reference: PubChem BioAssay (NCATS)
